# Results published in PubChem BioAssay.
# A number with no mark means an inactive call. How the calls were made is not given here.
# Target: Pantothenate synthetase (Mycobacterium tuberculosis (strain ATCC 25618 / H37Rv)) (UniProt P9WIL5)
# Assay: Coupled enzyme confirmation of inhibitors against recombinant Mtb PanC (AID 375);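 further: 0% = full reaction with vehicle and 100% = no enzyme background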
# Settings: coupled enzyme assay; at 10 µM, stronger effect = higher value
# Chain of Pantothenate synthetase (Mycobacterium tuberculosis (strain ATCC 25618 / H37Rv)) (P9WIL5 whole entry, looked up): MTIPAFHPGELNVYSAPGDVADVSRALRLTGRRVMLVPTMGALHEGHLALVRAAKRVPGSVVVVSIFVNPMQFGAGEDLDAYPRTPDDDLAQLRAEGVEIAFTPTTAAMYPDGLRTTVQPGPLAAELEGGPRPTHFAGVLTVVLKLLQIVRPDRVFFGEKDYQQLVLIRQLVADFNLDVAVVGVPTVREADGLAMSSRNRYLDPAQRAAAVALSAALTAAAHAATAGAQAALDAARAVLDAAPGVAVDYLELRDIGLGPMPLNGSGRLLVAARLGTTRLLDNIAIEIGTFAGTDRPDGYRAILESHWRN
row,SMILES,inhibition
1,CC1CN(C(=O)CSc2nnc(-c3ccc(Cl)cc3)n2C)CC(C)O1 (stereo not given),0%
2,Cc1ccc(NC(=O)c2ccco2)c(NC(=O)CN2C(=O)c3ccccc3C2=O)c1,7%
3,Cc1nnc(NC(=O)c2ccccc2F)s1,0%
4,COc1ccc(NC(=O)CSc2nc(C)cc(C(F)(F)F)n2)cc1,0%
5,CNCCCN1c2ccccc2CCc2ccccc21,0%
6,CC(CN(C)Cc1ccccc1)OC(=O)c1ccc2c(c1)OCCO2 (stereo not given),0%
7,COc1ccc(OC)c(C(=O)c2ccc(C(=O)O)cc2)c1,0%
8,O=C(CN(Cc1ccco1)C(=O)CNS(=O)(=O)c1ccc(F)cc1)NCCc1ccccc1,3%
9,CCOc1ccccc1C1C(C(=O)Nc2ccc(OC)cc2)=C(C)Nc2nc(CCCO)nn21 (stereo not given),0%
10,CCOC(=O)N1CCC(N(C(=O)Nc2ccc(Cl)c(Cl)c2)C(C)CC)CC1 (stereo not given),4%
11,O=C(CSc1nnc(-c2cnccn2)n1Cc1ccco1)c1ccc(Cl)cc1,0%
12,Cc1cc(Br)ccc1NC(=O)CCN1C(=O)c2ccncc2C1=O,0%
13,COc1cccc(OC)c1OCCCSc1nc(C)cc(=O)[nH]1,0%
14,CC(C)C(=O)Nc1ccc(C(=O)NCc2cccnc2)cc1,0%
15,COc1ccc(C(C(C(=O)c2ccco2)N2CCOCC2)N2CCOCC2)cc1 (stereo not given),11%
16,Cc1ccc(CC2SC(=O)NC2=O)cc1Cl (stereo not given),0%
17,Cc1cc(NC(=O)Cc2c(F)cccc2Cl)no1,10%
18,COCCOC(=O)C1=C(C)OC(N)=C(C#N)C1c1ccc2c(c1)OCO2 (stereo not given),0%
19,COc1cccc(Oc2cnc(N)nc2-c2ccc(OC)cc2O)c1,2%
20,COc1ccc(C(c2nnnn2C2CCCC2)N2CCC(C)CC2)c(OC)c1 (stereo not given),3%

row,SMILES,inhibition
1,CCOC(=O)c1sc2nc3c(cc2c1N)COC(C)(C)C3,12%
2,CCOc1cc(C2C3=C(CCCC3=O)N(C)C3=C2C(=O)CCC3)cc(Cl)c1O,0%
3,CCN(CC)c1ccc2c(c1)CCCN2,3%
4,COCCN(CCOC)Cc1c(C)[nH]c2ccccc2c1=O,0%
5,CCOC(=O)CC(=O)CSc1nc(-c2cccnc2)ccc1C#N,0%
6,Cc1ccc(S(=O)(=O)NC(=O)c2cc(C)n(CCCn3ccnc3)c2C)cc1,2%
7,Cc1ccc(-n2c(SCC3CCCCO3)nnc2-c2ccco2)cc1 (stereo not given),6%
8,CC1CN(CC(O)COc2ccccc2C(C)(C)C)CC(C)O1 (stereo not given),0%
9,O=S(=O)(NCC1CCCO1)c1cccc(C(F)(F)F)c1 (stereo not given),0%
10,CCN(CC)S(=O)(=O)c1ccc(F)cc1,0%
11,CCc1nn2c(N3CCOCC3)cc(C)nc2c1-c1ccc(F)cc1,0%
12,CC(=O)OC1c2ccccc2C(=O)N1c1ccccc1C (stereo not given),1%
13,COc1cccc(CN2C(=O)C3(C(C#N)=C(N)OC4=C3C(=O)CCC4)c3ccccc32)c1 (stereo not given),0%
14,CN(C)c1ccc(/C=C/c2ccncc2)cc1,1%
15,CCN(CC)CCN1C(=O)C(=O)/C(=C(/O)c2ccc(OC(C)C)cc2)C1c1ccncc1 (stereo not given),5%
16,Cc1cccc(-n2ncc3c(NCCCO)ncnc32)c1,2%
17,COc1ccc2oc(=O)c(C(=O)N3CCN(c4ccccc4F)CC3)cc2c1,0%
18,O=C(CN1CCOCC1)N1CCCc2c1c(=O)oc1ccc(OCc3ccccc3)cc21,4%
19,CC1Cc2ccccc2N1C(=O)CSc1nnc2n1C(C)(C)Cc1ccccc1-2 (stereo not given),0%
20,COC(=O)[C@@H](NC(=O)NCc1ccccc1Cl)C(C)C,0%
